HttQ103 aggreg: reduces HttQ103-GFP aggregates in PC12 cells. PC12 HttQ103-GFP aggregates, Acumen cytometry, 40 h. Potency, µM (series often up to 46.1 µM), most hits filed as inhibitors. actives 1.1% (n = 220,000); note: nearly all actives have a fitted effect of over 60% in size
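Compounds (qHTS titration) were added to PC12 cells expressing an ecdysone-driven HTT exon 1 Q103–GFP fusion after induction with 100 nM tebufenozide. Aggregate formation was measured as GFP objects in cell lysates.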
HTT cytoprotect: protects HTT-Q103 PC12 cells, measured by ATP; PC12 HTT-Q103 induced, cytoprotection, ATP luminescence, 40 h; actives 0.14% (n = 230,000); Potency, µM (highest dose often 56.4 µM), most hits filed as activators; AID 1471; note: nearly all actives have a fitted effect of over 45% in size
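PC12 cells stably carrying ecdysone-inducible Htt exon 1 (Q103)–GFP were induced with 100 nM tebufenozide (final) alongside library compounds in a dose series. Cytoprotection was scored as retained ATP by ATPlite luminescence.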
Luc counter: Kinase-Glo luciferase inhibition (counter-screen) | Q27757 | Kinase-Glo luciferase, ATP luminescence, 8 min | Potency, µM (highest dose often 38.3 µM), most hits filed as inhibitors | actives 0.28% (n = 200,000) | AID 1379; note: nearly all actives have a fitted effect of over 60% in size
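Substrate mix (final 50 mM imidazole pH 7.2, 50 mM KCl, 7 mM MgCl2, 10 uM ATP, 0.01% Tween 20, 0.05% BSA) plus pin-tool compound, then Kinase-Glo detection mix; 8 min ambient, luminescence read.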
ALDH1A1 block: ALDH1A1 (human) enzyme inhibition; P00352; Purified ALDH1A1, NADH fluorescence, propionaldehyde substrate; Potency, µM (titrated, usually from 75.3 µM), most hits filed as inhibitors; actives 7.3% (n = 220,000); active = well fitted inhibition curve with a large enough effect, not every such curve was filed as active; inconclusive = small, poorly fitted or top-dose-only effect, or another doubt; inactive = no such curve, though single readings can be large or run the other way
Target sequence (P00352 whole entry, looked up): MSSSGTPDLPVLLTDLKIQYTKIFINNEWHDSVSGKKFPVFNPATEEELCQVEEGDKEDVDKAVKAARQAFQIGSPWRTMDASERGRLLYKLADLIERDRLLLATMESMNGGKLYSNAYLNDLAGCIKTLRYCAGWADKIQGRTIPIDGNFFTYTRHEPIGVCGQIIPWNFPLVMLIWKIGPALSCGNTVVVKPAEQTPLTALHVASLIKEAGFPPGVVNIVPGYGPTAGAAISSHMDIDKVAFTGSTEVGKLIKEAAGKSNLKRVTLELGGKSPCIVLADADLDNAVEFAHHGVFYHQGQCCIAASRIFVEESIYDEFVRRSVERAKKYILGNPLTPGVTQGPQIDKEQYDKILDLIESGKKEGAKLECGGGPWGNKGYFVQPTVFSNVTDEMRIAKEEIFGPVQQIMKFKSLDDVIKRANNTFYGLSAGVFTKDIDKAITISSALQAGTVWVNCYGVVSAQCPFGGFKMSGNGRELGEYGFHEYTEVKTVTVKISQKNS
HPGD inh: HPGD (human) dehydrogenase inhibition | Potency, µM, hits mostly inhibitors | actives 4.3% (n = 150,000) | purified HPGD, NADH fluorescence kinetic, PGE2 substrate | P15428 | AID 894; active = well fitted inhibition curve with a large enough effect, not every such curve was filed as active; inconclusive = small, poorly fitted or top-dose-only effect, or another doubt; inactive = no such curve, though single readings can be large or run the other way
Target sequence (P15428 whole entry, looked up): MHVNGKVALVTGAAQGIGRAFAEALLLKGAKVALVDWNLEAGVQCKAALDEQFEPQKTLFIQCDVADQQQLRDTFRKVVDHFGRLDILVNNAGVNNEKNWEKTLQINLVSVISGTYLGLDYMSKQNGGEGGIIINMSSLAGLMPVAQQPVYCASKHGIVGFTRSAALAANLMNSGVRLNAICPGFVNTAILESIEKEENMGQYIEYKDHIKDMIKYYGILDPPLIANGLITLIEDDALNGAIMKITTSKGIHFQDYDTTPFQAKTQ
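NADH formation kinetics: reaction with 30 uM PGE2 and 1 mM NAD+ (final), 20 nM enzyme, Tris-HCl pH 8 with Tween 20, after 15 min compound preincubation at room temperature. Fluorescence change, last versus first of five reads.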
LMNA splice mod: LMNA splicing modulation; Potency, µM (doses to about 46.1 µM), most hits filed as inhibitors; actives 0.01% (n = 200,000); AID 1487; HeLa LMNA splicing GFP/RFP minigene ratio, 48 h; active = well fitted inhibition curve with a large enough effect in the signal ratio, with a control signal flat, not every such curve was filed as active; inconclusive = small, poorly fitted or top-dose-only effect, or effect the other way, or a change in a side signal; the % refers to the signal ratio
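Read-out is the ratio of GFP to DsRed2 object intensity, acquired by 488 nm laser-scanning cytometry on HeLa lamin A-EGFP minigene reporter cells. Compound incubation 48 hrs at 37 °C in Opti-MEM with 2% FBS; DMSO 0.5% final.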
Numbers stand for hits; 0 = inactive; ? = inconclusive; - = no result shown; [ ] = remark or other dose. This is a sample that favours compounds with a hit; in the whole collection about 9% have one here. Unless noted, calls come from the whole dose curve; as a rule, active = well fitted curve in the direction sought with a large enough effect; inconclusive = small, poorly fitted or top-dose-only effect, or another doubt; inactive = no such curve, though single readings can be large; an effect the other way counts as inactive or inconclusive.

SMILES	HttQ103 aggreg	HTT cytoprotect	Luc counter	ALDH1A1 block	HPGD inh	LMNA splice mod
CCOC(=O)CSC1=NC(=O)/C(=C/c2ccc(OC)cc2)S1	0	0[10 µM]	0	?	13µM	0
Cc1ccc(-c2nnc(-c3ccccc3)o2)cc1	0	0[10 µM]	0	0	?	0
CC(=O)NC(=S)NNC(=O)COc1ccc(Br)cc1	0	0	0	18µM	-	0
Cc1ccccc1-c1ccc2ncnc(N3CCN(C)CC3)c2c1	-	0	-	?	-	?
CCCCC(=O)Nc1ccc2c(c1)nc1n2CCSC1	0	0	0	18µM	32µM	0
Cc1ccc2c(CSc3nc4ccccc4c(=O)n3CCCO)cc(=O)oc2c1C	0[9.22 µM]	0	0	13µM	?	?
Nc1nc2c(ncn2[C@@H]2C=C[C@@H](CO)C2)c(=O)[nH]1	-	0[10 µM]	0[7.66 µM]	0[13.5 µM]	0	-
CCCOCn1cc(F)c(=O)[nH]c1=O	0	0[10 µM]	0	0	0	0
O=C(/C=C/c1ccco1)Nc1cc(Cl)ccc1C(=O)O	0	0[10 µM]	0	?	31.6µM	0
Cn1c(=O)[nH]c(=O)c2c1nc(N1CCCC1)n2CCCSc1nnnn1-c1ccccc1	0	0[10 µM]	0	11µM	0	?
Nc1c(C(=O)NC2CC2)sc2nc3c(c(-c4ccco4)c12)CC/C3=C/c1ccco1	0	0[10 µM]	0	15.8µM	15.8µM	0
Cc1ccc(-c2noc(CSc3nnnn3C3CCCCC3)n2)cc1	?	0	0	14.1µM	0	0
COc1ccc(NC(=S)Nc2cc(-c3ccccc3)[nH]n2)cc1Cl	0	0[10 µM]	0	10µM	0	?
CCOc1ccc(/C=C2/SC(=S)N(n3c(C)ccc3C)C2=O)cc1	0	0	0	?	0	?
CCOc1ccc(/C=C2\SC(N3CCc4ccccc4C3)=NC2=O)cc1	0	0[10 µM]	0	0	22µM	0
Cc1cccc(/C=c2\s/c(=C\C(=O)C(C)(C)C)[nH]c2=O)c1	0	0	-	0	-	?
CCCCn1c(CN2CCN(c3cccc(Cl)c3)CC2)nc2c1c(=O)n(C)c(=O)n2C	0	0[0.074 µM]	0	15.8µM	0	?
CSc1ccc(/C=C/C(=O)OCC(=O)NC(C)C)cc1	0	0[10 µM]	0	?	-	-
FC(F)(F)c1cccc(NC(=S)NNC(=S)Nc2cccc(C(F)(F)F)c2)c1	0[9.22 µM]	0[10 µM]	-	1.6µM	-	-
COC(=O)/C=C/c1ccc(-n2ccnc2)cc1	0	0	0	0	-	-
Cc1ccc(S(=O)(=O)N2CCCCC2)cc1NC(=O)CSc1ncn[nH]1	0	0	-	?	-	-
CN1CCCC[C@@H]1CCN1CCCCC1	-	0[10 µM]	0[7.66 µM]	0[13.5 µM]	0	-
Cn1c(=O)n(C)c2cc(S(=O)(=O)O)ccc21	0	0	0	0	0	0
O=C(COc1ccc(Cl)cc1Cl)NCc1ccncc1	0	0[10 µM]	0	?	25.1µM	?
CCOCCn1c(N2CCN(c3ccccc3)CC2)nc2c1c(=O)[nH]c(=O)n2C	0[9.22 µM]	0[10 µM]	0	0	-	-
SMILES	HttQ103 aggreg	HTT cytoprotect	Luc counter	ALDH1A1 block	HPGD inh	LMNA splice mod
O=C(c1cccc(F)c1)N1CCC[C@@]2(CCN(c3cccc(-c4ccccc4)c3)C2)C1	-	0	0	?	0	-
COc1ccccc1NC(CC(=O)c1ccccc1)C(=O)OCC(=O)c1ccc(F)cc1 (centres undefined)	?	0[10 µM]	0	13µM	0	0
O=C(CSC1=NCCS1)Nc1ccnc2ccccc12	10µM	0	0	0	0	?
CCCC(C)C(=O)Nc1ccncc1 (centres undefined)	0	0[10 µM]	0	0	0	0
CN(C)c1ccc(/C=N/c2cc(-c3ccccc3)nn2-c2ccccc2)cc1	0	0	0	7.9µM	0	0
O=C(O)c1c[nH]c2cc(C(F)(F)F)ccc2c1=O	0	0	0	?	?	0[0.0737 µM]
CC(=O)c1sc(-c2ccccc2)cc1N	0[9.22 µM]	0[10 µM]	-	0	-	?
CN(Cc1nc(-c2cccnc2)no1)S(=O)(=O)c1ccc(Br)cc1	22µM	0[10 µM]	0	0	?	0
COc1ccc(NC(=O)CN2CCN(C3CCCCC3)C(=O)C2=O)cc1	-	-	-	-	-	0
CC(C)CC(=O)NC(=S)Nc1ccc(NC(=O)c2cccs2)cc1	0	0	0	?	7.94µM	0
COc1ccc(-c2nc(-c3ccccc3)c(-c3cc([N+](=O)[O-])ccc3C)[nH]2)cc1O	0	0	0	0	0	?
COc1ccccc1N1CCN(C(=O)c2oc3ccc(F)cc3c2C)CC1	11.2µM	0[10 µM]	0	0	0	?
COc1ccc(NC(=O)CS(=O)CC(=O)NCC2OCCc3ccccc32)cc1 (centres undefined)	0	-	0	0	-	-
CC(C)CC(=O)NC(=S)Nc1cccc(NC(=O)c2ccccc2)c1	?	0[10 µM]	0	25.1µM	0	0
Cc1cc(C)cc(CC2CC(=O)N(c3ccc(Cl)cn3)C2=O)c1 (centres undefined)	0	0	0	0	0	0
CC(=O)NCc1cc(-c2ccc(Cl)cc2)no1	0	0	0	0	-	?
C=CCn1c(=O)/c(=C/c2ccc(C)o2)s/c1=C(/C#N)C(=O)c1ccccc1	0	0[10 µM]	0	0.71µM	0	0
CCOC(=O)CSc1nc(C)c2cc(C)c(C)cc2n1	0[9.22 µM]	0[10 µM]	0	0	-	0
CS(=O)(=O)N1CCC(C(=O)NCCC2=CCCCC2)CC1	0	0	0	?	0	0
COC(=O)c1ccc(CN2[C@@H]3C[C@@H](O)CC[C@@H]3C[C@H]2C(=O)OC)cc1	-	0	0	0	0	-
CCOCCOc1nc(C)cc(C)c1S(=O)(=O)c1ccccc1C	0	0[10 µM]	0	0	-	0
O=C(NCc1ccco1)c1ccc(N2CCCCC2)c([N+](=O)[O-])c1	0	-	0	?	32µM	?
COc1ccc(C(=O)N2CCCC(c3nc(-c4cc(OC)c(OC)c(OC)c4)no3)C2)cc1 (centres undefined)	0	0[10 µM]	0	0	25µM	0
CCOC(=O)CSc1nnc(-c2ccc(OC)cc2)n1CC	0	0[10 µM]	0	2.5µM	0	0
CCN(CC)c1ccc(NC(=O)c2ccccc2F)cc1S(=O)(=O)Nc1ccccc1OC	0	0[10 µM]	0	4.47µM	14.1µM	0
Cc1onc(-c2ccccc2)c1C(=O)NC(=S)Nc1sc2c(c1C#N)CCCC2	0	0[10 µM]	0	0.501µM	?	0
O=C(/C=C/c1ccccc1)c1ccc2c(c1)OCCCCO2	0	0	0	?	?	?
